Where a name gives a salt, the structure may show the parent alone.
Assays:
Test in all cases: phenotypically active (imaging signature differs from DMSO and reproducible) at any of 0.3-9 uM (binary (1 = active, 0 = inactive)); higher = active
Details in all cases: treatment time: 24 h
A549-ACTB-RAB5A = tested on: A549-ACTB-RAB5A
How it was run: (§1)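 Phenotypic activity depended on meeting both a deviation and a reproducibility criterion. The fifteen gene-edited A549, HepG2 and WPMY1 reporter lines were treated at 0.3, 1, 3 or 9 µM for 24 h, four wells each, then imaged live with features normalised to solvent control wells. Deviation required ≥3 of 4 wells past the 95th percentile of control Euclidean distances, and reproducibility a median replicate Pearson correlation above the 95th percentile of non-replicates.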

A549-CANX-COX4 = tested on: A549-CANX-COX4
How it was run: as §1

A549-GM130-SQSTM1 = tested on: A549-GM130-SQSTM1
How it was run: as §1

A549-TP53BP1-CLTA = tested on: A549-TP53BP1-CLTA
How it was run: as §1

A549-TUBA1B-RELA = tested on: A549-TUBA1B-RELA
How it was run: as §1

HepG2-ACTB-RAB5A = tested on: HepG2-ACTB-RAB5A
How it was run: as §1

HepG2-CANX-COX4 = tested on: HepG2-CANX-COX4
How it was run: as §1

HepG2-GM130-SQSTM1 = tested on: HepG2-GM130-SQSTM1
How it was run: as §1

HepG2-TP53BP1-CLTA = tested on: HepG2-TP53BP1-CLTA
How it was run: as §1

HepG2-TUBA1B-RELA = tested on: HepG2-TUBA1B-RELA
How it was run: as §1

WPMY1-ACTB-RAB5A = tested on: WPMY1-ACTB-RAB5A
How it was run: as §1

WPMY1-CANX-COX4 = tested on: WPMY1-CANX-COX4
How it was run: as §1

WPMY1-GM130-SQSTM1 = tested on: WPMY1-GM130-SQSTM1
How it was run: as §1

WPMY1-TP53BP1-CLTA = tested on: WPMY1-TP53BP1-CLTA
How it was run: as §1

WPMY1-TUBA1B-RELA = tested on: WPMY1-TUBA1B-RELA
How it was run: as §1

Measured: phenotypically active

N[C@@H]1C[C@H]1c1ccccc1 [Tranylcypromine hydrochloride]
inactive: A549-ACTB-RAB5A 0 | A549-CANX-COX4 0 | A549-GM130-SQSTM1 0 | A549-TP53BP1-CLTA 0 | A549-TUBA1B-RELA 0 | HepG2-ACTB-RAB5A 0 | HepG2-CANX-COX4 0 | HepG2-GM130-SQSTM1 0 | HepG2-TP53BP1-CLTA 0 | HepG2-TUBA1B-RELA 0 | WPMY1-ACTB-RAB5A 0 | WPMY1-CANX-COX4 0 | WPMY1-GM130-SQSTM1 0 | WPMY1-TP53BP1-CLTA 0 | WPMY1-TUBA1B-RELA 0

COc1ccc(OC)c(C(O)C(C)N)c1 (stereo not given) [methoxamine]
inactive: A549-ACTB-RAB5A 0 | A549-CANX-COX4 0 | A549-GM130-SQSTM1 0 | A549-TP53BP1-CLTA 0 | A549-TUBA1B-RELA 0 | HepG2-ACTB-RAB5A 0 | HepG2-CANX-COX4 0 | HepG2-GM130-SQSTM1 0 | HepG2-TP53BP1-CLTA 0 | HepG2-TUBA1B-RELA 0 | WPMY1-ACTB-RAB5A 0 | WPMY1-CANX-COX4 0 | WPMY1-GM130-SQSTM1 0 | WPMY1-TP53BP1-CLTA 0 | WPMY1-TUBA1B-RELA 0

COc1ccc2c(c1O)-c1c(OC)c(OC)cc3c1[C@H](C2)N(C)CC3 [Isocorydine (+)]
inactive: A549-ACTB-RAB5A 0 | A549-CANX-COX4 0 | A549-GM130-SQSTM1 0 | A549-TP53BP1-CLTA 0 | A549-TUBA1B-RELA 0 | HepG2-ACTB-RAB5A 0 | HepG2-CANX-COX4 0 | HepG2-GM130-SQSTM1 0 | HepG2-TP53BP1-CLTA 0 | HepG2-TUBA1B-RELA 0 | WPMY1-ACTB-RAB5A 0 | WPMY1-CANX-COX4 0 | WPMY1-GM130-SQSTM1 0 | WPMY1-TP53BP1-CLTA 0 | WPMY1-TUBA1B-RELA 0

CCN1C[C@]2(COC)CC[C@H](O)[C@@]34[C@@H]5C[C@H]6[C@H](OC(C)=O)[C@@H]5[C@](O)(C[C@@H]6OC)[C@H](C[C@H]23)[C@H]14 [Condelphine]
inactive: A549-ACTB-RAB5A 0 | A549-CANX-COX4 0 | A549-GM130-SQSTM1 0 | A549-TP53BP1-CLTA 0 | A549-TUBA1B-RELA 0 | HepG2-ACTB-RAB5A 0 | HepG2-CANX-COX4 0 | HepG2-GM130-SQSTM1 0 | HepG2-TP53BP1-CLTA 0 | HepG2-TUBA1B-RELA 0 | WPMY1-ACTB-RAB5A 0 | WPMY1-CANX-COX4 0 | WPMY1-GM130-SQSTM1 0 | WPMY1-TP53BP1-CLTA 0 | WPMY1-TUBA1B-RELA 0

CN1[C@@H]2CC(=O)C[C@H]1[C@H](O)C2 [6-Hydroxytropinone]
inactive: A549-ACTB-RAB5A 0 | A549-CANX-COX4 0 | A549-GM130-SQSTM1 0 | A549-TP53BP1-CLTA 0 | A549-TUBA1B-RELA 0 | HepG2-ACTB-RAB5A 0 | HepG2-CANX-COX4 0 | HepG2-GM130-SQSTM1 0 | HepG2-TP53BP1-CLTA 0 | HepG2-TUBA1B-RELA 0 | WPMY1-ACTB-RAB5A 0 | WPMY1-CANX-COX4 0 | WPMY1-GM130-SQSTM1 0 | WPMY1-TP53BP1-CLTA 0 | WPMY1-TUBA1B-RELA 0

C[C@@H](N)[C@@H](O)c1ccccc1 [phenylpropanolamine]
inactive: A549-ACTB-RAB5A 0 | A549-CANX-COX4 0 | A549-GM130-SQSTM1 0 | A549-TP53BP1-CLTA 0 | A549-TUBA1B-RELA 0 | HepG2-ACTB-RAB5A 0 | HepG2-CANX-COX4 0 | HepG2-GM130-SQSTM1 0 | HepG2-TP53BP1-CLTA 0 | HepG2-TUBA1B-RELA 0 | WPMY1-ACTB-RAB5A 0 | WPMY1-CANX-COX4 0 | WPMY1-GM130-SQSTM1 0 | WPMY1-TP53BP1-CLTA 0 | WPMY1-TUBA1B-RELA 0

C=C1[C@H]2C[C@@]3([C@@H]1O)[C@@H](C[C@@H]2O)[C@]12[C@@H]4C[C@H]3[C@H]1N(CC)C[C@]4(C)CC[C@@H]2O [Napelline]
inactive: A549-ACTB-RAB5A 0 | A549-CANX-COX4 0 | A549-GM130-SQSTM1 0 | A549-TP53BP1-CLTA 0 | A549-TUBA1B-RELA 0 | HepG2-ACTB-RAB5A 0 | HepG2-CANX-COX4 0 | HepG2-GM130-SQSTM1 0 | HepG2-TP53BP1-CLTA 0 | HepG2-TUBA1B-RELA 0 | WPMY1-ACTB-RAB5A 0 | WPMY1-CANX-COX4 0 | WPMY1-GM130-SQSTM1 0 | WPMY1-TP53BP1-CLTA 0 | WPMY1-TUBA1B-RELA 0

CN1C(CC(O)c2ccccc2)CCCC1CC(O)c1ccccc1 (stereo not given) [Lobelanidine hydrochloride]
inactive: A549-ACTB-RAB5A 0 | A549-CANX-COX4 0 | A549-GM130-SQSTM1 0 | A549-TP53BP1-CLTA 0 | A549-TUBA1B-RELA 0 | HepG2-ACTB-RAB5A 0 | HepG2-CANX-COX4 0 | HepG2-GM130-SQSTM1 0 | HepG2-TP53BP1-CLTA 0 | HepG2-TUBA1B-RELA 0 | WPMY1-ACTB-RAB5A 0 | WPMY1-CANX-COX4 0 | WPMY1-GM130-SQSTM1 0 | WPMY1-TP53BP1-CLTA 0 | WPMY1-TUBA1B-RELA 0

C[N+]1([O-])[C@@H]2C[C@@H](OC(=O)[C@H](CO)c3ccccc3)C[C@H]1[C@@H]1O[C@@H]12 (stereo not given in full) [Genoscopolamine HBr]
inactive: A549-ACTB-RAB5A 0 | A549-CANX-COX4 0 | A549-GM130-SQSTM1 0 | A549-TP53BP1-CLTA 0 | A549-TUBA1B-RELA 0 | HepG2-ACTB-RAB5A 0 | HepG2-CANX-COX4 0 | HepG2-GM130-SQSTM1 0 | HepG2-TP53BP1-CLTA 0 | HepG2-TUBA1B-RELA 0 | WPMY1-ACTB-RAB5A 0 | WPMY1-CANX-COX4 0 | WPMY1-GM130-SQSTM1 0 | WPMY1-TP53BP1-CLTA 0 | WPMY1-TUBA1B-RELA 0

CCN1C[C@@]2(COC)C3[C@@H](OC)[C@H]4[C@H]1C3([C@@H]1C[C@@]3(O)[C@H](OC(=O)c5ccccc5)[C@@H]1[C@]4(OC(C)=O)[C@@H](O)[C@@H]3OC)[C@H](OC)C[C@H]2O [Aconitine]
inactive: A549-ACTB-RAB5A 0 | A549-CANX-COX4 0 | A549-GM130-SQSTM1 0 | A549-TP53BP1-CLTA 0 | A549-TUBA1B-RELA 0 | HepG2-ACTB-RAB5A 0 | HepG2-CANX-COX4 0 | HepG2-GM130-SQSTM1 0 | HepG2-TP53BP1-CLTA 0 | HepG2-TUBA1B-RELA 0 | WPMY1-ACTB-RAB5A 0 | WPMY1-CANX-COX4 0 | WPMY1-GM130-SQSTM1 0 | WPMY1-TP53BP1-CLTA 0 | WPMY1-TUBA1B-RELA 0

CN1CCc2cc3c(cc2[C@H]1[C@@H]1OC(=O)c2c1ccc1c2OCO1)OCO3 [bicuculine]
inactive: A549-ACTB-RAB5A 0 | A549-CANX-COX4 0 | A549-GM130-SQSTM1 0 | A549-TP53BP1-CLTA 0 | A549-TUBA1B-RELA 0 | HepG2-ACTB-RAB5A 0 | HepG2-CANX-COX4 0 | HepG2-GM130-SQSTM1 0 | HepG2-TP53BP1-CLTA 0 | HepG2-TUBA1B-RELA 0 | WPMY1-ACTB-RAB5A 0 | WPMY1-CANX-COX4 0 | WPMY1-GM130-SQSTM1 0 | WPMY1-TP53BP1-CLTA 0 | WPMY1-TUBA1B-RELA 0

C=C[C@H]1C[N@@]2CC[C@H]1C[C@H]2[C@H](O)c1ccnc2ccccc12 [(-)-Cinchonidine]
inactive: A549-ACTB-RAB5A 0 | A549-CANX-COX4 0 | A549-GM130-SQSTM1 0 | A549-TP53BP1-CLTA 0 | A549-TUBA1B-RELA 0 | HepG2-ACTB-RAB5A 0 | HepG2-CANX-COX4 0 | HepG2-GM130-SQSTM1 0 | HepG2-TP53BP1-CLTA 0 | HepG2-TUBA1B-RELA 0 | WPMY1-ACTB-RAB5A 0 | WPMY1-CANX-COX4 0 | WPMY1-GM130-SQSTM1 0 | WPMY1-TP53BP1-CLTA 0 | WPMY1-TUBA1B-RELA 0

Source: the supplement of paper PMC7411054
